Results from PubChem BioAssay (NCATS).
Values joined by “and” are separate entries in the source; they are usually repeats but may differ in a detail not shown here. Equal entries are not always repeated. Results filed as inconclusive are left out. Where a call stands in place of a potency, no number is given. The source holds several records for some structures; these can differ, active in one and inactive in another. Active and inactive are the calls of the source. Unless noted, calls follow the shape of the full dose curve.

Legend:
[1] = target: Androgen receptor (Homo sapiens) (UniProt P10275); experiment: qHTS assay for small molecule agonists of androgen receptor signaling (AID 588515; active = well fitted curve in the direction sought with a large enough effect in the signal ratio, with a control signal flat; the % refers to the signal ratio); details: AR-UAS-bla HEK293, beta-lactamase ratio, agonist 16 h; stronger effect = higher value
Sequence of Androgen receptor (Homo sapiens) (P10275 whole entry, looked up): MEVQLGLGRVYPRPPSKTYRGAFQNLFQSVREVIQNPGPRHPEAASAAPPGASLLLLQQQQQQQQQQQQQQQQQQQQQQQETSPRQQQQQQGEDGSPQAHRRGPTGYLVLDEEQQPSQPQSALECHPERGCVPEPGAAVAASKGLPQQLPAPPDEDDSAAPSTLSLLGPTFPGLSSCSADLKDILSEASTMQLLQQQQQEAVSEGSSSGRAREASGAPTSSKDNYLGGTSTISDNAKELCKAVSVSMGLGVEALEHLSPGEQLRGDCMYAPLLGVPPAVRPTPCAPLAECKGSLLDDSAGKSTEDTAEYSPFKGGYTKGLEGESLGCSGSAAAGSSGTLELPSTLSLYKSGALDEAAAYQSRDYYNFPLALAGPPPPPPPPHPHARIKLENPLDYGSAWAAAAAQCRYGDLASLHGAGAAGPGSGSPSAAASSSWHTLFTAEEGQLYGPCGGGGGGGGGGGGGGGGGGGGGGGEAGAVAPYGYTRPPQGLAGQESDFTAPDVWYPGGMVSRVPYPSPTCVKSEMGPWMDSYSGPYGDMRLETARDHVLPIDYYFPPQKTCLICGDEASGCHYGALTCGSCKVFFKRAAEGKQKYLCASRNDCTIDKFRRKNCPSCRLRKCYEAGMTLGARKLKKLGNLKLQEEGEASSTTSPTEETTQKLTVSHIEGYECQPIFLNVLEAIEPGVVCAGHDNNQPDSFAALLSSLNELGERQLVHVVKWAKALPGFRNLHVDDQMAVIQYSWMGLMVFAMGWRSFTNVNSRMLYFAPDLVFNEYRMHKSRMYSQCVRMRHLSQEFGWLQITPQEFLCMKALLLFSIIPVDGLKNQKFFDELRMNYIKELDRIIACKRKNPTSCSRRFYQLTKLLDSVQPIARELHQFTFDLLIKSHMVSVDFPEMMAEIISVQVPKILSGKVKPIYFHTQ
Outline: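 Stimulation of an AR-responsive β-lactamase reporter in GripTite HEK293 cells was measured after 16 h compound exposure at 37 °C, via CCF4 fluorescence after 2 h RT. EC50 from Hill fits, normalized to R1881 at 30 nM.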

[2] = target: Androgen receptor (Homo sapiens) (UniProt P10275); experiment: qHTS assay for small molecule antagonists of androgen receptor signaling (AID 588516; active = well fitted curve in the direction sought with a large enough effect in the signal ratio, with a control signal flat, not every such curve was filed as active; the % refers to the signal ratio)
Outline: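 AR-UAS-bla GripTite HEK 293 cells (2000/well) treated with compound titrations plus 10 nM R1881 for 16 h at 37C. Beta-lactamase read by CCF4 FRET (460/530 nm); IC50 from Hill fits, normalized to R1881 and DMSO control wells.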

[3] = target: Glucocorticoid receptor (Homo sapiens) (UniProt P04150); experiment: qHTS assay for small molecule agonists of glucocorticoid receptor signaling (AID 588532; active = well fitted curve in the direction sought with a large enough effect in the signal ratio, with a control signal flat; the % refers to the signal ratio); details: HeLa MMTV-bla, beta-lactamase ratio, agonist, 18 h; activation: stronger effect = higher value, percent of dexamethasone control, DMSO zero
Sequence of Glucocorticoid receptor (Homo sapiens) (P04150 whole entry, looked up): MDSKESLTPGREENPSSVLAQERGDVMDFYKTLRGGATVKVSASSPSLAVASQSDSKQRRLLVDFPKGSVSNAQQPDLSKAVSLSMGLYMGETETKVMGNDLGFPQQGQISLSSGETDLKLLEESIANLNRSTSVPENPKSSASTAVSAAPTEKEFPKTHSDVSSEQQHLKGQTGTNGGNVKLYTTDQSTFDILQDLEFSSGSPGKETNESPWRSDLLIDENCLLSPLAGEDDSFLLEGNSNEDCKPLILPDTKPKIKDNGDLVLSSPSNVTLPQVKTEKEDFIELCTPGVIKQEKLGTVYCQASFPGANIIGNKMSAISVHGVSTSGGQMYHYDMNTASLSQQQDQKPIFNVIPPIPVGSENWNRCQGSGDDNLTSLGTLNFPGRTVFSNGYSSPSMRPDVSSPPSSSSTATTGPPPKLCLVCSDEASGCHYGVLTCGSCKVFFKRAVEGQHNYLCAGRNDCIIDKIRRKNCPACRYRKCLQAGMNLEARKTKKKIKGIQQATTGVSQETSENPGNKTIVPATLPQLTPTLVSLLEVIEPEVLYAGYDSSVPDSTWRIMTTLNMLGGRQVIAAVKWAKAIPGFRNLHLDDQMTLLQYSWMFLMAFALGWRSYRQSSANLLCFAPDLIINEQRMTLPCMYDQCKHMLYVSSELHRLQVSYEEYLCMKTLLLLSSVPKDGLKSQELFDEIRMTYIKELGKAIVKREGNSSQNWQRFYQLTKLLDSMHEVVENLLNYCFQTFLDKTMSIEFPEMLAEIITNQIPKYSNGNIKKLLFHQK
Outline: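 Titration series, up to 92 uM, applied to GRE-bla HeLa cells for 18 h at 37 C. Detection by CCF4 FRET substrate after 2 h at RT.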

[4] = target: Peroxisome proliferator-activated receptor delta (Homo sapiens) (UniProt Q03181); experiment: qHTS assay for small molecule antagonists of peroxisome proliferator-activated receptor delta signaling (AID 588535; active = well fitted inhibition curve with a large enough effect in the signal ratio, with a control signal flat, not every such curve was filed as active; the % refers to the signal ratio)
Sequence of Peroxisome proliferator-activated receptor delta (Homo sapiens) (Q03181 whole entry, looked up): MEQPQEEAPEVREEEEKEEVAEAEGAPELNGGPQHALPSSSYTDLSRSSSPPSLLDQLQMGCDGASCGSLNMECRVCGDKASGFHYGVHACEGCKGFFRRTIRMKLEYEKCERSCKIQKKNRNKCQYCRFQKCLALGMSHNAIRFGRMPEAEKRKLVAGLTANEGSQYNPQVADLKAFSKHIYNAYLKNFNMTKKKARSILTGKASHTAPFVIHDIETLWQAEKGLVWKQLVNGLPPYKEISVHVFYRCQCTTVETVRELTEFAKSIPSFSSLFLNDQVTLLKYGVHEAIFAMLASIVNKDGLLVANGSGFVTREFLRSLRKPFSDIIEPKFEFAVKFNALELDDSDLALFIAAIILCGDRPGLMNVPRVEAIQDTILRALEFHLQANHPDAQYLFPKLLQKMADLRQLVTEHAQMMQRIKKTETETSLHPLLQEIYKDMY
Outline: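 Compounds tested in titration on PPAR-delta-UAS-bla HEK293T cells grown in charcoal/dextran-stripped serum (2%); beta-lactamase activity read via CCF4 emission at 460 and 530 nm.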

[5] = target: Peroxisome proliferator-activated receptor gamma (Homo sapiens) (UniProt P37231); experiment: qHTS assay for small molecule agonists of peroxisome proliferator-activated receptor gamma signaling (AID 588536; active = well fitted curve in the direction sought with a large enough effect in the signal ratio, with a control signal flat, not every such curve was filed as active; the % refers to the signal ratio)
Sequence of Peroxisome proliferator-activated receptor gamma (Homo sapiens) (P37231 whole entry, looked up): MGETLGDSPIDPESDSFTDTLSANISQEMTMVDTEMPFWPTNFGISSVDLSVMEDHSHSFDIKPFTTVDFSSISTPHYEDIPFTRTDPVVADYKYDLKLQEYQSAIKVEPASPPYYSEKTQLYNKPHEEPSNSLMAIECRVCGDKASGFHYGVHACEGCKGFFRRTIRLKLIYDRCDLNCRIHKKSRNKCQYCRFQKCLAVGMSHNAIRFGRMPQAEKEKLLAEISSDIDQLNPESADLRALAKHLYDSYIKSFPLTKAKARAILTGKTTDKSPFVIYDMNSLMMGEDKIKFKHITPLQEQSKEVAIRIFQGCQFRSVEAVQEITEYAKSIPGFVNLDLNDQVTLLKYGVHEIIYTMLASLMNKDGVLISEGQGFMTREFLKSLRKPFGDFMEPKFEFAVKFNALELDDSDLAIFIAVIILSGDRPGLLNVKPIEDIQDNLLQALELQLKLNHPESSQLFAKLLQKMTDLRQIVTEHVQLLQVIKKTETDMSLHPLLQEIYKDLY
Outline: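 Compound treatment: 16 h, 37 C, HEK293 GeneBLAzer cells. Detection: CCF4, 2 h RT. Values: Hill-fit EC50, efficacy as % of 2 uM rosiglitazone.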

[6] = target: Peroxisome proliferator-activated receptor gamma (Homo sapiens) (UniProt P37231); experiment: qHTS assay for small molecule antagonists of peroxisome proliferator-activated receptor gamma signaling (AID 588537; active = well fitted inhibition curve with a large enough effect in the signal ratio, with a control signal flat, not every such curve was filed as active; the % refers to the signal ratio; also: potency is read from the fitted curve at half-maximal effect)
Outline: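 HEK293 cells, PPAR-gamma-UAS-bla, 3000/well. Pre-incubation 6-6.5 h, 37 C. Compound titration with rosiglitazone 50 nM final, 16 h. CCF4 dye, 2 h RT, dual-emission fluorescence.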

[7] = qHTS assay for small molecule activators of the human pregnane X receptor (PXR) signaling pathway (AID 720659; call rule not given here)
[8] = qHTS assay for small molecule agonists of the antioxidant response element (ARE) signaling pathway (AID 651741; active = well fitted activation curve with a large enough effect in the signal ratio; the % refers to the signal ratio; also: potency is read from the fitted curve at half-maximal effect)
Outline: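 Beta-lactamase reporter expression driven by the antioxidant response element in HepG2 cells was detected by fluorescence with LiveBLAzer B/G FRET substrate (2 h, room temperature) following 16 h compound treatment at 37 C.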

[9] = qHTS assay for small molecule activators of the nuclear factor-kappa B (NF-kB) signaling pathway (AID 651749; active = well fitted activation curve with a large enough effect in the signal ratio; the % refers to the signal ratio; also: series mostly up to about 77 µM); details: NF-kB-bla ME-180 cells, beta-lactamase FRET ratio, 16 h; activation: stronger effect = higher value
Outline: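 Beta-lactamase reporter expression, controlled by NF-kB response elements in ME-180 cells, was quantified fluorometrically via FRET disruption; cells at 2,000/well had been incubated with 23 nL test compound for 16 hr.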

[10] = target: Bile acid receptor (Homo sapiens) (UniProt Q96RI1); experiment: qHTS assay for small molecule antagonists of farnesoid X receptor signaling (AID 588526)
Sequence of Bile acid receptor (Homo sapiens) (Q96RI1 whole entry, looked up): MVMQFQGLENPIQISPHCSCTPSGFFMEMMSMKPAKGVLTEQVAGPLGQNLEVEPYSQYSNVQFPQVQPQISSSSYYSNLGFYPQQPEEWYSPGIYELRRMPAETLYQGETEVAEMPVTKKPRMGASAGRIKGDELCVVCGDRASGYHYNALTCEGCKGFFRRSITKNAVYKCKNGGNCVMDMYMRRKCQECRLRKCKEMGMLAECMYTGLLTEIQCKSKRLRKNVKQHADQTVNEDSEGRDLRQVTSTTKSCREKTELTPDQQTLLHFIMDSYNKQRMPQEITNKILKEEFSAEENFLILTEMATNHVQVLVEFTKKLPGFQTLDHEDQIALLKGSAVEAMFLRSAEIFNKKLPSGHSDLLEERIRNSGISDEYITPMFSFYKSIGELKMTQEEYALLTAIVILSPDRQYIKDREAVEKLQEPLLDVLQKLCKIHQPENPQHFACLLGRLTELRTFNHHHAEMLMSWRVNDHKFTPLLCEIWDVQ
Outline: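 Concentration-response titrations were fitted to the Hill equation for half-maximal inhibition and maximal response, with data normalised to 50 uM chenodeoxycholic acid and DMSO control wells. Cells: FXR-UAS-bla HEK293T, dialyzed FBS.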

[11] = qHTS assay for small molecule disruptors of the mitochondrial membrane potential - 1 hr assay (AID 651754); also: potency is read from the fitted curve at half-maximal effect; nearly all actives have a fitted effect of over 35% in size
Outline: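 Read-out: dye fluorescence at 490 nm ex/535 nm em (monomers) and 540 nm ex/590 nm em (aggregates) in HepG2 cells. Compound exposure 1 hr at 37C, followed by 30 min dye loading.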

[12] = target: Tumor necrosis factor (Homo sapiens) (UniProt P01375); experiment: qHTS assay to identify small molecules that stimulate Tumor Necrosis Factor-alpha (TNF-alpha) secretion (AID 651757; active = well fitted curve in the direction sought with a large enough effect in the signal ratio; the % refers to the signal ratio; also: potency is read from the fitted curve at half-maximal effect)
Sequence of Tumor necrosis factor (Homo sapiens) (P01375 whole entry, looked up): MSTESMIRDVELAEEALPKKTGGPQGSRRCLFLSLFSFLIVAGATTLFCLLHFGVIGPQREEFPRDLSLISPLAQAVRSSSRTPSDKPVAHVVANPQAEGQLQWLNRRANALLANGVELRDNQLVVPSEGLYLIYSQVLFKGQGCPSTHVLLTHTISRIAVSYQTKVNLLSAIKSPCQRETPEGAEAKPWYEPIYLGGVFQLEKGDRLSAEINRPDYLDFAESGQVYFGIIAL
Outline: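 THP-1 cells, 3000/well; compound 17 hrs, 37 C; add cryptate/XL665 anti-TNF-alpha antibody pair; 3 hr RT; TR-FRET (HTRF) read of secreted TNF-alpha. Quantitative HTS format.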

Compound: COc1cc(OC)nc(NC(=O)NS(=O)(=O)c2cc(NC=O)ccc2C(=O)N(C)C)n1
- activation [1]: 1.85% (inactive)
- Potency [2]: inactive
- activation [3]: -12.6% (inactive)
- Potency [4]: inactive
- Potency [5]: inactive
- Potency [6]: inactive
- outcome [7]: inactive

Compound: CCC(C)(C)c1cc(-n2nc3ccccc3n2)c(O)c(C(C)(C)CC)c1
- activation [1]: 3.42% (inactive)
- Potency [2]: inactive
- Potency [4]: inactive
- Potency [8]: 30.6 µM (active)
- activation [9]: -0.182% (inactive)
- outcome [7]: inactive

Compound: COC(=O)c1c(C(F)F)nc(C(F)(F)F)c(C2=NCCS2)c1CC(C)C
- activation [1]: -1.74% (inactive)
- Potency [2]: inactive
- Potency [4]: inactive
- Potency [5]: inactive
- activation [9]: -2.57% (inactive)

Compound: N#CCNC(=O)c1cnccc1C(F)(F)F
- activation [1]: 4.4% (inactive)
- Potency [2]: inactive
- Potency [10]: inactive
- activation [3]: 0.151% (inactive)
- Potency [5]: inactive
- Potency [6]: inactive
- Potency [8]: inactive
- outcome [7]: inactive

Compound: CCNc1nc(Cl)nc(NC(C)(C)C)n1
- activation [1]: -15.6% (inactive)
- Potency [2]: inactive
- Potency [10]: inactive
- Potency [4]: inactive
- Potency [5]: inactive
- Potency [6]: inactive
- Potency [8]: inactive
- activation [9]: -1.02% (inactive)

Compound: CCCCCCCCCCCC#N
- Potency [10]: inactive
- activation [3]: -5.17% (inactive)
- Potency [5]: inactive
- Potency [6]: inactive
- Potency [8]: inactive
- activation [9]: -0.827% (inactive)
- outcome [7]: inactive

Compound: CCCCCCCCCCCCC1=C(OC(C)=O)C(=O)c2ccccc2C1=O
- activation [1]: -4.72% (inactive)
- activation [3]: -3.65% (inactive)
- activation [9]: -0.928% (inactive)
- outcome [7]: inactive

Compound: CCCCOC(=O)c1ccccc1C(=O)O
- activation [1]: 5.7% (inactive)
- Potency [4]: inactive
- Potency [5]: inactive
- outcome [7]: inactive

Compound: CSc1nnc(C(C)(C)C)c(=O)n1N
- Potency [10]: inactive
- activation [3]: -5.36% (inactive)
- Potency [4]: inactive
- Potency [8]: inactive
- activation [9]: -0.061% (inactive)

Compound: CC1(C)[C@H](C(=O)O[C@H](C#N)c2cccc(Oc3ccccc3)c2)[C@@H]1/C=C(\Cl)C(F)(F)F
- Potency [10]: inactive
- activation [3]: 16% (inactive)
- Potency [8]: 54.5 µM (active)
- activation [9]: -0.133% (inactive)

Compound: CCCOCC(=Nc1ccc(Cl)cc1C(F)(F)F)n1ccnc1
- Potency [10]: inactive
- Potency [4]: inactive
- Potency [8]: 19.3 µM (active)

Compound: Brc1ccc(Br)cc1
- Potency [10]: inactive
- activation [3]: 1.41% (inactive)
- Potency [6]: inactive
- outcome [7]: inactive

Compound: CCC(C)c1ccc(O)cc1 (configuration not stated)
- Potency [10]: inactive
- activation [3]: 2.12% (inactive)
- activation [9]: -0.802% (inactive)
- outcome [7]: inactive

Compound: CCN(CC)C(=O)SCc1ccc(Cl)cc1
- Potency [10]: inactive
- Potency [6]: inactive
- activation [9]: -0.511% (inactive)

Compound: C[C@H]1[C@H](c2ccc(Cl)cc2)SC(=O)N1C(=O)NC1CCCCC1
- activation [1]: -15.6% (inactive)
- activation [3]: -1.81% (inactive)
- Potency [8]: 54.5 µM (active)

Compound: COc1cccc(C(=O)NN(C(=O)c2cc(C)cc(C)c2)C(C)(C)C)c1C
- Potency [10]: inactive
- Potency [4]: inactive
- Potency [5]: inactive

Compound: C=CC(=O)OCC(CC)(COC(=O)C=C)COC(=O)C=C
- activation [1]: -16.7% (inactive)
- activation [3]: -13.7% (inactive)
- Potency [8]: 34.4 µM (active)

Compound: c1ccc2c(c1)[nH]c1ccccc12
- activation [1]: 0.372% (inactive)
- Potency [11]: 59.6 µM (active)

Compound: CC(C)COP(=O)(OCC(C)C)OCC(C)C
- Potency [10]: inactive
- Potency [5]: inactive
- Potency [6]: inactive
- activation [9]: -3.3% (inactive)
- outcome [7]: inactive

Compound: CCCN(CCOc1c(Cl)cc(Cl)cc1Cl)C(=O)n1ccnc1
- Potency [10]: inactive
- activation [3]: 3.18% (inactive) and 2.99% (inactive)
- Potency [4]: inactive
- Potency [5]: inactive
- Potency [6]: 44.7 µM (active) and inactive
- Potency [8]: 30.6 µM (active) and 48.6 µM (active)

Compound: CCNS(=O)(=O)C(F)(F)C(F)(F)C(F)(F)C(F)(F)C(F)(F)C(F)(F)C(F)(F)C(F)(F)F
- activation [1]: 7.01% (inactive)
- Potency [4]: inactive
- Potency [5]: inactive
- Potency [6]: inactive
- outcome [7]: inactive

Compound: CCOc1cc(C(C)(C)C)ccc1C1COC(c2c(F)cccc2F)=N1 (configuration not stated)
- activation [1]: -19.9% (inactive)
- Potency [4]: inactive
- Potency [8]: 12.2 µM (active)
- activation [9]: 3.07% (inactive)

Compound: c1ccc2c(c1)c1cccc3ccc4cccc2c4c31
- activation [1]: 7.55% (inactive)
- Potency [8]: 6.86 µM (active)
- Potency [12]: 29.8 µM (active)

Compound: O=[N+]([O-])c1ccc2ccc3cccc4ccc1c2c34
- activation [1]: -12% (inactive)
- Potency [6]: inactive
- Potency [8]: 4.33 µM (active)
- outcome [7]: inactive

Compound: O=[N+]([O-])c1ccc(Nc2ccccc2)cc1
- Potency [10]: inactive
- activation [3]: -0.43% (inactive)
- Potency [8]: 48.6 µM (active)
- activation [9]: 0.166% (inactive)

Compound: CCNc1nc(NC(C)C)nc(OC)n1
- Potency [10]: inactive
- activation [3]: -1.69% (inactive)
- Potency [4]: inactive
- Potency [8]: inactive
- activation [9]: -1.42% (inactive)
- outcome [7]: inactive

Compound: FC(F)C(F)(F)OCC(Cn1cncn1)c1ccc(Cl)cc1Cl (configuration not stated)
- Potency [10]: inactive
- activation [3]: 3.91% (inactive)

Compound: N#Cc1cc(Br)c(O)c(Br)c1
- Potency [10]: inactive
- activation [3]: 4.63% (inactive)
- Potency [5]: inactive
- Potency [8]: 61.1 µM (active)
- outcome [7]: inactive

Compound: CCS(=O)(=O)c1cccnc1S(=O)(=O)NC(=O)Nc1nc(OC)cc(OC)n1
- Potency [10]: inactive
- Potency [4]: inactive
- Potency [6]: inactive
- Potency [8]: 10.9 µM (active)

Compound: CC(C)C1(C)N=C(c2ncccc2C(=O)O)NC1=O (configuration not stated)
- Potency [10]: inactive
- activation [3]: 0.632% (inactive)
- Potency [4]: inactive
- Potency [5]: inactive
- Potency [6]: inactive
- Potency [8]: inactive
- outcome [7]: inactive

Compound: CNc1cnn(-c2cccc(C(F)(F)F)c2)c(=O)c1Cl
- Potency [10]: inactive
- activation [3]: -4.87% (inactive)
- Potency [4]: inactive
- activation [9]: -1.53% (inactive)

Compound: CCOP(=O)(OCC)Oc1cc(C)nc(C(C)C)n1
- Potency [10]: inactive
- activation [3]: 20.3% (inactive)
- Potency [4]: inactive
- Potency [6]: inactive
- outcome [7]: inactive

Compound: COP(=O)(OC)Oc1nc(Cl)c(Cl)cc1Cl
- Potency [2]: inactive
- Potency [10]: inactive
- Potency [8]: 48.6 µM (active)
- activation [9]: 1.02% (inactive)
- outcome [7]: inactive
